# PubChem BioAssay AID602475 (National Center for Advancing Translational Sciences (NCATS), 2012)
# Results filed as inconclusive are left out. Active and inactive are the calls of the source. The call rests on the fitted dose curve; in most records, active means well fitted inhibition curve with a large enough effect; inconclusive means small, poorly fitted or top-dose-only effect; inactive means no such curve, though single readings can be large or run the other way.
# Target: Luciferin 4-monooxygenase (Photinus pyralis) (UniProt P08659)
# Sequence (P08659 whole entry, looked up): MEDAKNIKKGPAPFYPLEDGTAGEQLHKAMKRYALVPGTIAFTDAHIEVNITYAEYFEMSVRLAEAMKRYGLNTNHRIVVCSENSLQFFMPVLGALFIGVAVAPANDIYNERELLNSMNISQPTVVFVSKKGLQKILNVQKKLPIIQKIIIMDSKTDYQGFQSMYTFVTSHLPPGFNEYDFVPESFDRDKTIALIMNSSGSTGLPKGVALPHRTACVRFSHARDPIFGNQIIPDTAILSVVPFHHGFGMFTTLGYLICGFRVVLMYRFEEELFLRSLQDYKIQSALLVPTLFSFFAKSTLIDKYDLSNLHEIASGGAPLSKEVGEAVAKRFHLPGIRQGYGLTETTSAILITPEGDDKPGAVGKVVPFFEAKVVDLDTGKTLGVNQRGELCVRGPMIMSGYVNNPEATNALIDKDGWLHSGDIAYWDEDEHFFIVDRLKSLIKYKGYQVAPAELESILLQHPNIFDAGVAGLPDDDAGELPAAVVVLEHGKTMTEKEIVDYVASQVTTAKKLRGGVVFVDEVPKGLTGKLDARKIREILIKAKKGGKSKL
# Assay: FLuc inhibitory activity for the follow-up compounds in a biochemical assay with an in-house formulation of detection reagent
# Conditions: purified FLuc, luminescence; series mostly up to 25.6 µM
# Method in brief: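 Purified P. pyralis luciferase (10 nM) in 50 mM Tris acetate, compounds titrated 12-point from ~25uM to 0.1nM. In-house detection reagent added (450uM ATP, 1mM D-luciferin, 500uM coenzyme A, 5mM DTT, 1% Triton-X100); luminescence imaged.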
compound,measurement,value
CC(C)c1ccc(-c2nc3ccccc3s2)cc1,Potency,0.098 µM (active)
